Experimental data from PubChem BioAssay (Tox21).
Values joined by “and” are separate entries in the source; they are usually repeats but may differ in a detail not shown here. Equal values may be shown once. Records with an inconclusive call do not appear. Where a call stands in place of a potency, no number is given. Active and inactive are the calls of the source. Calls come from the whole dose curve; as a rule, active = well fitted cell-killing curve with a large enough effect in the repeat runs (not every such curve was filed as active); inconclusive = weak or mixed curves, or effect the other way; inactive = no such curve, though single readings can be large or run the other way.

Experiment: qHTS assay to identify small molecule antagonists of the estrogen related receptor signaling pathway with the pleiotropic PPARgamma coactivator (PGC) from Tox21 10K library - cell viability counter screen (AID 1224840); note: nearly all actives have a fitted effect of over 40% in size
Settings: PGC/ERR reporter cells viability, CellTiter-Fluor, 17.5 h; series mostly up to 92.4 µM
Procedure, shortened: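 Seeded PGC/ERR cells (2,000/well, 6 h, 37 C/5% CO2) get compound by pin tool; 17.5 h incubation at 37 C; CellTiter-Fluor added, 30 min, fluorescence measured.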
Potency is the fitted concentration of half-maximal effect.

Row | SMILES | Potency
1 | FC(F)C(F)(F)OCC(Cn1cncn1)c1ccc(Cl)cc1Cl (stereo unspecified) | 60.8 µM (active)
2 | COC(=O)c1ccccc1S(=O)(=O)NC(=O)Nc1nc(C)nc(OC)n1 | inactive
3 | O=C(NC(=O)c1ccccc1Cl)Nc1ccc(OC(F)(F)F)cc1 | inactive
4 | CC(Cc1ccccc1)N(C)Cc1ccco1 (stereo unspecified) | inactive
5 | Nc1ccc(N=Nc2ccccc2)cc1 | 24.3 µM (active)
6 | Nc1nc(N)nc(Cl)n1 | inactive
7 | O=C(Nc1ccc(F)cc1F)c1cccnc1Oc1cccc(C(F)(F)F)c1 | inactive
8 | ClSC(Cl)(Cl)Cl | inactive
9 | CCN(CC)C(=O)N[C@@H]1C=C2c3cccc4[nH]cc(c34)C[C@@H]2N(C)C1 | inactive
10 | CCC[CH2][Sn]([CH2]CCC)([CH2]CCC)[CH2]CCC | 17.2 µM (active)
11 | CNC(=O)CSP(=O)(OC)OC | inactive
12 | Clc1cc(Cl)c(-c2cc(Cl)c(Cl)cc2Cl)cc1Cl | inactive
13 | CCCCON=O | inactive
14 | C[C@H]1[C@H](c2ccc(Cl)cc2)SC(=O)N1C(=O)NC1CCCCC1 | inactive
15 | Cc1cc2c3c(c1)C(c1ccccc1)=N[C@@H](NC(=O)c1ccncc1)C(=O)N3CC2 | inactive
16 | COc1ccc(Cc2nccc3cc(OC)c(OC)cc23)cc1OC | inactive
17 | BrCCCBr | inactive
18 | N#Cc1ccc(N(CC(N)=O)CC(F)(F)F)cc1C(F)(F)F | inactive
19 | CCNc1nc(NC(C)C(C)C)nc(SC)n1 (stereo unspecified) | inactive
20 | O=[N+]([O-])c1cccc2cccc([N+](=O)[O-])c12 | inactive
21 | CCCCCCCCCCCCCCn1cc[n+](C)c1 | 27.4 µM (active) and 30.3 µM (active)
